Experimental data published in PubChem BioAssay.
A number with no mark means an inactive call. Results filed as inconclusive are left out. Activity calls are given as the source filed them. Unless noted, the limit is not given here; nearly all actives have IC50 up to about 30 µM.

Assay: SU-DIPG-XXV glioma cell viability, MIPE5.0 library, qHTS (AID 1347068)
Conditions: not given

Q: Which outcome does the source give for O=C(O)c1cc(O)c2c(c1)C(=O)c1cccc(O)c1C2=O here?
A: inactive

Q: With CC1COC2(CCN(c3nc(=O)c4cc(C(F)(F)F)cc([N+](=O)[O-])c4s3)CC2)O1 (stereo unspecified) as the compound, how does the outcome read?
A: inactive

Q: For C=C1/C(=C\C=C2/CCC[C@]3(C)[C@@H]([C@H](C)/C=C/[C@H](C)C(C)C)CC[C@@H]23)C[C@@H](O)C[C@@H]1O, which outcome is on record?
A: inactive

Q: Which outcome does the source give for CC(C)(C)OC(=O)N[C@H]1CCCCC/C=C\[C@@H]2C[C@@]2(C(=O)NS(=O)(=O)C2CC2)NC(=O)[C@@H]2C[C@@H](OC(=O)N3Cc4cccc(F)c4C3)CN2C1=O here?
A: inactive

Q: With C=C1C[C@@]2(O)O[C@@]3(C[C@H]2C(C)C)[C@@H](C)CC[C@@H]13 as the compound, how does the outcome read?
A: inactive

Q: For C[C@]12CC[C@H](O)CC1=CCC1C2CC[C@]2(C)C(n3cnc4ccccc43)=CCC12 (stereo partly specified), which outcome is on record?
A: inactive

Q: For Cc1ccnc(NS(=O)(=O)c2ccc(NC(=O)Nc3ccc(S(=O)(=O)Nc4nccc(C)n4)cc3)cc2)n1, which outcome is on record?
A: inactive

Q: Which outcome does the source give for CC(C)(C)COc1ccc(-n2cc(C(=O)O)cn2)cc1C#N here?
A: inactive

Q: With Nc1n[nH]c2nnc(-c3c(-c4ccccc4)nn4ccccc34)cc12 as the compound, how does the outcome read?
A: inactive

Q: With c1nc2nc(Nc3ccc(N4CCOCC4)cc3)nc(NC3CCCCC3)c2[nH]1 as the compound, how does the outcome read?
A: inactive

Q: Which outcome does the source give for CCC(C)CCCCC(=O)N[C@@H](CCN)C(=O)NC(C(=O)N[C@H](CCN)C(=O)N[C@@H]1CCNC(=O)C([C@@H](C)O)NC(=O)[C@@H](CCN)NC(=O)[C@@H](CCN)NC(=O)[C@@H](CC(C)C)NC(=O)[C@H](Cc2ccccc2)NC(=O)[C@H](CCN)NC1=O)[C@@H](C)O (stereo partly specified) here?
A: inactive

Q: Which outcome does the source give for COc1ccc(CC2SC(=O)NC2=O)cc1C(=O)NCc1ccc(C(F)(F)F)cc1 (stereo unspecified) here?
A: inactive

Q: For Cc1nc2c([nH]1)CCN(C(=O)c1ccc(NC(=O)c3ccccc3-c3ccccc3)cc1)c1ccccc1-2, which outcome is on record?
A: inactive

Assay: sensitizers of A549 cells to miR-34 induction, primary screen, imaging, A549 dox-inducible miR-34, nuclei and caspase counts (AID 1347080;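 active = compounds whose cell count with miR-34 switched on is under 0.7 times the count with it off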)
Conditions: A549 miR-34 inducible, Hoechst nuclei count, 48 h; hits give low values; cell number ratio, induced over uninduced

Q: With CC1COC2(CCN(c3nc(=O)c4cc(C(F)(F)F)cc([N+](=O)[O-])c4s3)CC2)O1 (stereo unspecified) as the compound, how does the fold change read?
A: 0.872

Q: Which fold change does the source give for CCCCCCCCCCCCCC(=O)N[C@H](CO)[C@H](O)c1ccc([N+](=O)[O-])cc1 here?
A: 0.96

Q: Which fold change does the source give for Cc1nc2c([nH]1)CCN(C(=O)c1ccc(NC(=O)c3ccccc3-c3ccccc3)cc1)c1ccccc1-2 here?
A: 0.926
